Common to all, as to assay: Confirmatory Screen for Target Class Profiling of Small Molecule Inhibitors of Methyltransferases (AID 1745852); on activity change, negative = inhibition: on the % scale 0 is the no-effect control and ±100 the full control effect
Assay [1] deals with Catechol O-methyltransferase (Homo sapiens) (UniProt P21964). Conditions: MTase-Glo luminescence, SAH detection, recombinant enzyme; measured here: COMT max response; stronger effect = lower value.
Assay [2] deals with Guanidinoacetate N-methyltransferase (Homo sapiens) (UniProt Q14353). As to conditions: MTase-Glo luminescence, SAH detection, recombinant enzyme; activity change, negative = inhibition: at 57.3 µM (top of the series) unless noted; series mostly up to 57.3 µM.
In assay [3] the target is Nicotinamide N-methyltransferase (Homo sapiens) (UniProt P40261). As to conditions: MTase-Glo luminescence, SAH detection, recombinant enzyme; measured here: NNMT max response; stronger effect = lower value.
Assay [4] deals with Phenylethanolamine N-methyltransferase (Homo sapiens) (UniProt P11086). As to conditions: MTase-Glo luminescence, SAH detection, recombinant enzyme; measured here: PNMT max response; stronger effect = lower value.

The structures appear in SMILES notation. The source made the active and inactive calls. The call rests on the fitted dose curve.
Potency means the concentration at half of the fitted maximal effect.

Catechol O-methyltransferase (Homo sapiens), sequence (P21964 whole entry, looked up): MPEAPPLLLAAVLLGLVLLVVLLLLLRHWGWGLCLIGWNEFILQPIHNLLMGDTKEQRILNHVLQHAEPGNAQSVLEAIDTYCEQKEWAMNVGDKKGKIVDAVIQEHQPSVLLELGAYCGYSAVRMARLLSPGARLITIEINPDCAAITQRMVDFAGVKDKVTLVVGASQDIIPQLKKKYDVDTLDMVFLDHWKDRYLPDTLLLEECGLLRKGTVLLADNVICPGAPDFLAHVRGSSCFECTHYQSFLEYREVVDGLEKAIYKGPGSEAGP
Nicotinamide N-methyltransferase (Homo sapiens), sequence (P40261 whole entry, looked up): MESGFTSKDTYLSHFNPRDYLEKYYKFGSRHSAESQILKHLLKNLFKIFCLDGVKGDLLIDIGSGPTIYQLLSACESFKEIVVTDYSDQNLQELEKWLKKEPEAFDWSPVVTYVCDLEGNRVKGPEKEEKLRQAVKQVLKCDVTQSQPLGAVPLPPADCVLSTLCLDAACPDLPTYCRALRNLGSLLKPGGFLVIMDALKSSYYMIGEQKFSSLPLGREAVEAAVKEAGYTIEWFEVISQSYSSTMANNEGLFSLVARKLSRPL
Phenylethanolamine N-methyltransferase (Homo sapiens), sequence (P11086 whole entry, looked up): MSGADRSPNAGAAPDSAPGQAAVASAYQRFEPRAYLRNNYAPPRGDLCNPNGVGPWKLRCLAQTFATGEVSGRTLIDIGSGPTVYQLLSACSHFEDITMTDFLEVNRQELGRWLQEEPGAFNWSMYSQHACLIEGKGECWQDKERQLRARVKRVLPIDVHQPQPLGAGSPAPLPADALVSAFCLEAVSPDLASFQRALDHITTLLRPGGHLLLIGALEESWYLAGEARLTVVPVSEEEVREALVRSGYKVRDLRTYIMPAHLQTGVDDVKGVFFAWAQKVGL

In the case of `CCN(CC)CCCNC(=O)CCc1nnc2n(Cc3ccc(Cl)cc3)c(=O)c3ccccc3n12`, the values for the activity in assay [1], in assay [3] and in assay [4] were 4.07%, -5.57% and 0%, respectively. The activity change, negative = inhibition in assay [2] was 0%.
As to `CC1CCN(CCCNC(=O)C2CCc3sc(C(=O)N4CCCC4)cc3C2)CC1` (stereo not given), the values for the activity in assay [1], in assay [3] and in assay [4] were 4.14%, -0.224% and 4.65%, respectively. Also, the activity change, negative = inhibition in assay [2] was determined as 6.27%.
For `CC1CCCCC1NC(=O)C1(C)Cn2c(cc3sccc32)C(=O)N1Cc1ccc(Cl)cc1` (stereo not given), in that order: -7.44%, -8.12%, -8.77% and -6.06%.
For `O=C(CCc1nnc2n(Cc3ccccc3Cl)c(=O)c3ccccc3n12)NCCc1c[nH]c2ccccc12`, in that order: 4.12%, -2.9%, -5.42% and 0%.
`Cc1cccc(N2CCN(C(=O)CCc3nnc4n(CCC(C)C)c(=O)c5ccccc5n34)CC2)c1C`: the activity in assay [1] was -0.369%; in assay [3], -48.8%; in assay [4] it was -4.73%. Further, the activity change, negative = inhibition in assay [2] stood at 0%.
For the molecule `CC1CC(C)CN(S(=O)(=O)c2ccc3c(c2)oc(=O)n3CC(=O)Nc2ccc(Cl)cc2)C1` (stereo not given), the activity in assay [1] is -4.03%; in assay [3], -8.67%; in assay [4] it was -61.6%. Also, in assay [2], the activity change, negative = inhibition was -1.24%.
For `CCN(CC)CCCNC(=O)CCc1nnc2n(CCc3ccccc3)c(=O)c3ccccc3n12`, in that order: -3.69%, -11.7%, 2.52% and -1.16%.
Consider `CCCC1c2cccn2CCN1C(=O)Nc1cccc(C(F)(F)F)c1` (stereo not given), for which the activity is -5.53% in assay [1], -7.32% in assay [3] and -5.65% in assay [4]. Moreover, the activity change, negative = inhibition in assay [2] was -0.7%.
As to `O=C(NCc1ccc2c(c1)OCO2)c1sc(=S)n2c1[nH]c(=O)c1cc(Cl)ccc12`, the activity is -44.1% in assay [1], -69.1% in assay [3] and -48.4% in assay [4]. Also, in assay [2], the Potency is 30.4 µM (active).
For `COC(=O)c1nc(NC(=O)Cn2nc3c(cc2=O)CCCC3)sc1C(C)C`, the activity in assay [1] is -1.05%; in assay [3], -8.15%; in assay [4], 2.23%. In assay [2], the activity change, negative = inhibition amounted to 0.9%.
`COCc1nc2nc(-c3ccccc3)c(-c3ccc(O)c(F)c3)cc2n1C`: the activity was -38% in assay [1], -53% in assay [3] and -59.9% in assay [4]. In addition, in assay [2], the Potency is 39.3 µM (active).
As to `CC1CCN(CCCNC(=O)CCc2nnc3n(Cc4ccccc4Cl)c(=O)c4ccccc4n23)CC1`, the values for the activity in assay [1], in assay [3] and in assay [4] were -11.4%, -14.4% and -7.41%, respectively. The activity change, negative = inhibition in assay [2] is -3.45%.
Consider `O=C(CCCc1nnc2n3nc(-c4ccccc4)nc3c3ccccc3n12)NCCCN1CCCCC1`, for which the activity in assay [1] is -1.71%; in assay [3] it was 2.5%; in assay [4] it was 0.451%. Besides, the activity change, negative = inhibition in assay [2] is 0%.
For the molecule `O=C(CCc1nnc2n(Cc3ccc(F)cc3)c(=O)c3ccccc3n12)NCCN1CCCC1`, the activity was -4.07% in assay [1], -16.1% in assay [3] and 2.1% in assay [4]. The activity change, negative = inhibition in assay [2] is -0.511%.
Taken in the same sequence, the figures for `CCCC1c2cccn2CCN1C(=O)Nc1ccc(F)cc1F` (stereo not given) were -4.42%, -4.75%, -3.85% and 1.31%.
Taken in the same sequence, the figures for `COc1ccnc(-c2nnc3ccc(Nc4cc(OC)c(OC)c(OC)c4)nn23)c1` were -13.7%, -18%, -25.6% and -8.44% [at 85.7 µM].
For `CN1CCN(C)c2cnc(-c3cnn(Cc4ccccc4)c3)cc2C1`, in that order: 6.86%, 6.62%, 8.78% and 5.27% [at 85.7 µM].
As to `CNc1cc(C2CC(NC(=O)COc3ccc(Cl)cc3C)C2)nc(N)n1` (stereo not given), the activity in assay [1] was 7.09%; in assay [3] it was -5.16%; in assay [4], 6.12%. Moreover, the activity change, negative = inhibition in assay [2] came out at 2.13%.
Consider `Cc1ccc(NC(=O)CSc2nnc3n(CC(C)C)c(=O)c4ccccc4n23)cc1`, for which the activity in assay [1] was 1.84%; in assay [3] it was -8.6%; in assay [4] it was -2.78%. Moreover, the Potency result in assay [2] is “inactive”.
As to `CCN(CC)CCNC(=O)CCc1nnc2n(Cc3ccc(Cl)cc3)c(=O)c3ccccc3n12`, the activity was 2.48% in assay [1], -12.4% in assay [3] and 0% in assay [4]. Besides, the activity change, negative = inhibition in assay [2] is 0%.
In the case of `OC1(Cn2ccnc2)CCN(Cc2ccccc2Cn2cccn2)CC1`, the results for the activity in assay [1], in assay [3] and in assay [4] were 3.04%, 4.14% and 5.79%, respectively. Moreover, the activity change, negative = inhibition in assay [2] amounted to 3.7%.
Taken in the same sequence, the figures for `COC(=O)[C@@H]1Cc2ncn(Cc3ccc(Cl)cc3)c2CN1CCCc1ccccc1` were 0.13%, -17%, -1.27% and 2.15% [at 85.7 µM].
For `O=S(=O)(c1ccc(Br)cc1)c1nnn2c1nc(NCCc1c[nH]c3ccccc13)c1ccccc12`, in that order: -1.9%, -1.21%, -6.06% and -2.1%.
On to `Cc1cc(F)ccc1NS(=O)(=O)c1ccc2[nH]c3c(c2c1)CCCC3`, for which the activity in assay [1] is 0%; in assay [3], -33.2%; in assay [4], 0%. The activity change, negative = inhibition in assay [2] stood at 0.252%.
Regarding `COc1ccc(CCNC(=O)c2ccc3c(=O)[nH]c4c(C(=O)NC5CCCC5)sc(=S)n4c3c2)cc1OC`, the values for the activity in assay [1], in assay [3] and in assay [4] were -35.3%, -49.2% and -23%, respectively. Besides, the Potency in assay [2] is 24.1 µM (active).
As to `Cc1ccsc1CCNC(=O)Cn1c(=O)oc2cc(S(=O)(=O)N3CCCC3)ccc21`, the activity in assay [1] was -8.14%; in assay [3], -5.53%; in assay [4], -81.8%. The activity change, negative = inhibition in assay [2] was -1.17%.
For `Cc1ccc2c(c1)c(-n1cccc1)c1n2CC(C)(C(=O)NC2CCCCC2)N(Cc2ccccn2)C1=O` (stereo not given), in that order: 4.89%, -16.5%, 0% and 0.484%.
As to `CN1CCC(N2CC[C@H](c3nc4ccccc4[nH]3)C2)CC1`, the activity in assay [1] was -6.53%; in assay [3] it was -26.5%; in assay [4] it was -6.23%. Also, in assay [2], the activity change, negative = inhibition is -8.47% [at 114 µM].
Regarding `CC(C)Cn1c(=O)c2ccccc2n2c(CCC(=O)N3CCN(Cc4ccccc4)CC3)nnc12`, the figures for the activity in assay [1], in assay [3] and in assay [4] were 0.0224%, -55.9% and -3.34%, respectively. In addition, the activity change, negative = inhibition in assay [2] came to 2.81%.
Taken in the same sequence, the figures for `CN(Cc1ccccc1)C1(C(=O)NC2CCC(O)CC2)Cc2ccccc2C1` (stereo not given) were 2.67%, 7.08%, 6.38% and 3.98%.

Source of the values: PubChem BioAssay (NCATS).
